Bioassay records (PubChem)
The list is not random: actives were taken first. Their share in the collection is about 3.5%.
MITF inh = inhibitors of human MITF. AlphaScreen MITF homodimerization, bead proximity signal. inhibition, % at 2.6 µM. 0.91% of 650,000 active; in the data active = inhibition above about 50%;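 also: 0% = vehicle wells with protein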
Target sequence (O75030 whole entry, looked up): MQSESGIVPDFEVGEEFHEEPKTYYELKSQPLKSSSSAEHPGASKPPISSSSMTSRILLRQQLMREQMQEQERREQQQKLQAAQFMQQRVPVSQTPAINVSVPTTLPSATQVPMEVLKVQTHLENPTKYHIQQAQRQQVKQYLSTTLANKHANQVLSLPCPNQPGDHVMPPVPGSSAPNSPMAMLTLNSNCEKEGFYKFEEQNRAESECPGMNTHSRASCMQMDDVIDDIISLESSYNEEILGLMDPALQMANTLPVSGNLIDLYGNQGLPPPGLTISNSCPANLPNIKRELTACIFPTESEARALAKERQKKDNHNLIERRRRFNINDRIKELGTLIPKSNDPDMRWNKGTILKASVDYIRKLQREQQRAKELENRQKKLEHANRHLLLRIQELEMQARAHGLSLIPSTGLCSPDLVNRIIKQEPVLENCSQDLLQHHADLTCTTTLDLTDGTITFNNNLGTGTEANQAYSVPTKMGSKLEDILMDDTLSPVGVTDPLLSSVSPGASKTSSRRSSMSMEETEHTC
FBW7 act = human FBW7 E3 ligase activation, primary screen; AID 1259310; Q969H0; normalized activity (activation), % at 26.1 µM; AlphaScreen FBW7–phospho-cyclin E peptide binding, activator screen; 0.13% of 650,000 active; in the data active = normalized activity above about 1.9%;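 also: purified mutant Fbw7 with reduced substrate affinity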
TEAD-YAP inh = TEAD-YAP interaction inhibition; HEK-TIYL cells, TEAD-Gal4/YAP UAS-luciferase luminescence; inhibition, % at 9.12 µM; 1.4% of 640,000 active; in the data active = inhibition above about 32%;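 also: 0% = median of test compound wells and 100% = reference inhibitor wells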
GPR151 activ = activates the human receptor GPR151. Q8TDV0. PathHunter beta-arrestin GPR151 cells, luminescence. activation, % at 11.2 µM. 1% of 650,000 active. AID 1508602; in the data active = activation above about 4.9%;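 also: 0% = median of compound wells and 100% = cells with positive control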
An asterisk follows results filed as active.

SMILES	MITF inh	FBW7 act	TEAD-YAP inh	GPR151 activ
N#Cc1cc(-c2ccnc(Nc3ccc(-n4cnc(-c5ccccn5)n4)cc3)n2)cc(N2CCCC(O)C2)c1 (stereo not given)	9	0	50*	1
CCCOC(=O)C1=C(C)NC(=O)NC1c1ccc(OCCC)cc1 (stereo not given)	-14	0	43*	-1
O=C(CN1CCN(C(=O)c2cccs2)CC1)c1ccco1	13	0	-1	0
CCOc1ccccc1NC(=O)CN(c1cccc(Cl)c1Cl)S(C)(=O)=O	6	0	6	0
O=[N+]([O-])c1ccc(Sc2nnnn2-c2ccccc2)c2ccncc12	4	0	50*	-1
O=C(c1ccncc1)N1CCC(Oc2ccc(Cl)cn2)CC1	13	1	8	0
O=C(COc1ccc(Br)cc1Br)Nc1ncn[nH]1	9	0	44*	1
Cc1ccc(-c2ncn(-c3ccc(Nc4nccc(-c5cccc(-n6cncn6)c5)n4)cc3)n2)cn1	14	0	1	3
O=C(OCCc1ccco1)C1CCCN1S(=O)(=O)c1cccc2nsnc12 (stereo not given)	16	0	4	0
COc1cccc(C(=O)Nn2c(-c3ccc(Br)cc3)nc3ccccc3c2=O)c1	8	0	3	0
CC1(C)Oc2ccc(C(=O)N3CCCCCC3)cc2N(CC(=O)NCc2ccccc2)C1=O	-10	0	-5	1
CCC(C)NC(=O)CCc1c(C)nc2c3cccnc3nn2c1C (stereo not given)	12	0	5	0
Cc1ccc(C(=O)/C=C\Nc2ccccc2[N+](=O)[O-])cc1	7	0	-53	-1
COc1cccc(-c2cnc3ccc(NCC4CC4)nn23)c1	-11	0	47*	0
CS(=O)(=O)c1ccc(N2CCCCC2)cc1	14	0	-21	-1
C=CCn1c(=NC(=O)c2ccco2)sc2cccc(OC)c21	15	0	8	0
c1ccc(CN=C2NN=C(c3ccccc3)CS2)cc1	5	0	-27	1
CCC(C(=O)O)N1C(=O)/C(=C/c2cccs2)SC1=S (stereo not given)	1	0	4	-1
CC(C)(C)OC(=O)N/N=C/c1ccc(Br)cc1	-3	0	-63	-1
COc1cc(/C=N/Nc2snc(SC)c2C#N)cc(OC)c1OC	2	0	34*	-1
Cc1cc(S(=O)(=O)NCc2ccncc2)c(C)c(C)c1C	-1	0	43*	2
Cc1cc(Nc2ccccc2C)nc(-n2nc(C)cc2C)n1	18	0	70*	-2
Cc1cc(OCC(O)CNC(C)C)ccc1C(C)C (stereo not given)	-16	0	51*	0
CS(=O)(=O)c1ccc(-c2cccc3c2OC(CNC(=O)c2cnc[nH]2)C3)cc1 (stereo not given)	8	0	4	1
COc1ccc(-c2cnc(SCC(=O)Nc3cccc(F)c3)n2C)cc1	8	0	33*	-1
SMILES	MITF inh	FBW7 act	TEAD-YAP inh	GPR151 activ
CCOc1cccc2c1OC1(C)CC2NC(=O)N1c1cccc(F)c1 (stereo not given)	-5	4.4*	11	3
O=C(NC1C2CC3CC(C2)CC1C3)c1ccc(CN2CCC(O)CC2)[nH]c1=O (stereo not given)	1	0	4	-1
CCOC(=O)c1c(C)[nH]c(C)c1C(=O)CCl	7	0	71*	-1
O=C(COC(=O)/C=C\c1ccco1)Nc1nc2ccccc2s1	0	0	-6	2
COc1ccc(Nc2ccnc3c(-c4ccc(O)cc4)cnn23)cn1	-15	0	91*	-2
c1cc(-n2cnc3c(NC4CC4)nc(N4CCC(N5CCOCC5)CC4)nc32)cs1	10	0	46*	-1
O=C(O)c1ccc(NC(=O)C2CC(=O)N(Cc3ccc4c(c3)OCO4)C(=Nc3cccc(C(F)(F)F)c3)S2)cc1 (stereo not given)	0	0	15	1
CC(=O)OCCNc1cc(N2CCCCC2)c2noc3c2c1C(=O)c1ccccc1-3	57*	-1	20	1
CCOC(=O)c1csc2c1CCC/C2=N/OC(C)=O	5	1	36*	-1
CCN(CC)CCCNCC(=O)Nc1nc(C)cs1	15	0	95*	-5
COc1ccc2nc(NC(=O)c3sc4nc(C)ccc4c3N)sc2c1	-2	0	39*	-1
O=C(c1cccc(OC2CCN(Cc3ccc4nonc4c3)CC2)c1)N1CCCC1	-6	0	-7	-1
COc1cc(C(=O)c2cc(Cl)ccc2N)cc(OC)c1OC	12	0	52*	0
COc1cc(/C=N/NC(=O)CCC(=O)N/N=C/c2ccc(O)c(OC)c2)ccc1O	-2	0	9	2
O=C1CN(C(=O)COC(=O)c2cc(-c3cccs3)nc3ccccc23)c2ccccc2N1	55*	0	7	-1
Cc1ccccc1-n1c(SCC(=O)Nc2nccs2)nnc1-c1ccncc1	0	0	21	-1
Cc1ccc(C2C3=C(Nc4[nH]c(=O)[nH]c(=O)c42)c2ccccc2C3=O)cc1 (stereo not given)	16	0	39*	0
O=[N+]([O-])c1ccc(/C=C/c2ccc(O)cc2)cc1	4	0	49*	-11
O=C(N/N=C/c1ccc(/C=N/NC(=O)c2ccccc2O)cc1)c1ccccc1O	16	0	59*	0
CC(Nc1cc(N2CCN(C(=O)c3ccco3)CC2)ccc1[N+](=O)[O-])C12CC3CC(CC(C3)C1)C2 (stereo not given)	-14	0	43*	1
O=C(Nc1cccc(O)c1)c1cc(-c2ccco2)nc2ccccc12	36	0	4	0
COc1cccc(/C=N/NC(=O)CCCCC(=O)N/N=C/c2cccc(OC)c2)c1	-7	0	74*	3
O=C(N/N=C/c1ccc2c(c1)OCO2)C(=O)NC1CCCCC1	12	0	-3	0
Cc1ccc2nc(N(CCN(C)C)C(=O)c3ccc(S(=O)(=O)N(C)C)cc3)sc2c1	-2	0	-34	-1
Cc1ccc(C)c(C(Nc2ccccn2)c2ccc3cccnc3c2O)c1 (stereo not given)	13	-1	76*	-1
SMILES	MITF inh	FBW7 act	TEAD-YAP inh	GPR151 activ
Cc1ccc2cc3c(N)c(C(=O)Nc4ccc5c(c4)OCCO5)sc3nc2c1	9	0	71*	-1
Cc1ccccc1-n1c(=S)sc2c(=O)n(-c3ccccc3)c(SCC(=O)c3ccccc3)nc21	15	0	-10	1
NS(=O)(=O)c1ccc(N=Cc2cccs2)cc1	-7	1	5	-1
Cc1ccc(CNC(=O)CN(Cc2ccccc2)S(=O)(=O)c2ccccc2)cc1	12	0	5	-1
Cc1nc2ccccn2c1C(=O)NC1CCCc2ccccc21 (stereo not given)	1	0	40*	2
Cn1c(SCC#N)nnc1-c1cccc([N+](=O)[O-])c1	-5	0	32*	-2
COc1cccc(OC)c1C(=O)Nc1nc2c(s1)CCCC2	9	1	-33	1
CCC(C)NS(=O)(=O)c1ccc(NC(=O)CSc2ccccc2)cc1 (stereo not given)	25	1	-1	-2
CCC(Sc1nc2cc(OC)c(OC)cc2c2nc(C)nn12)C(=O)NCc1ccco1 (stereo not given)	2	0	-4	0
COCCSc1nnc(-c2ccccc2O)n1C	-2	0	-6	-1
CC(CC1CC(C)(C)OC1=O)C(=O)NC(=S)Nc1nncs1 (stereo not given)	11	0	3	0
C=CCOC(=O)c1[nH]c2c(c1C)C(=O)CC(c1cc(OC)c(OC)c(OC)c1)C2 (stereo not given)	-4	0	43*	0
